Assay in all cases: DAPPL (digital affinity profiling via proximity ligation, sequencing); 10 mM Tris-HCl pH 7.5, 50 mM NaCl, 1 mM DTT, 4% glycerol, room temperature, 30 min; GST-TFs on glutathione beads, 16-mer random dsDNA library, 0.1% formaldehyde crosslink after washing; high values mean tight binding
The target of one test is T1, FEV (Homo sapiens, UniProt Q99581 1-238).
T1 sequence: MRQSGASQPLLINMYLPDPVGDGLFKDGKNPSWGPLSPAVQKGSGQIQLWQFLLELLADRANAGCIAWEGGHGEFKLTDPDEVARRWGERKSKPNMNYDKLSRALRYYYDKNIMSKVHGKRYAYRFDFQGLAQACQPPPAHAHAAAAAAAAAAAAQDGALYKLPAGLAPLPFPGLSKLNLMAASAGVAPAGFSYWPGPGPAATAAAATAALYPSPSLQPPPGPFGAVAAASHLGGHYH
Particulars: protein: recombinant; tags: N-terminal GST; dsDNA, one strand shown. A digest of the protocol: (§1)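 In yeast, human transcription factors were expressed with a GST fusion, then pulled down on glutathione beads and given DNA barcodes. Pooled with a tag-only sample, they were exposed to 200 nmole of a 16-mer random double-stranded DNA library (Tris/NaCl/DTT/glycerol buffer, room temperature, 30 min), washed, crosslinked with 0.1% formaldehyde, proximity-ligated using BsaI/T4 ligase for 1 h at 37 °C, PCR-amplified and read on an Illumina NextSeq500. Each hexamer's frequency of reads for a factor, divided by the matching frequency for the tag-only sample, gives the binding signal.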

For the next test, the target named is ETV5 (Homo sapiens, UniProt P41161 1-510). The note with it: protein: recombinant; tags: N-terminal GST; dsDNA, one strand shown. A digest of the protocol: as §1
The target in a further test is HSF1 (Homo sapiens, UniProt Q00613 1-529). Particulars: protein: recombinant; tags: N-terminal GST; chain copies: 3; dsDNA, one strand shown. The essentials: as §1
In the next test the target is T2, SPIC (Homo sapiens, UniProt Q8N5J4 1-248).
T2 sequence: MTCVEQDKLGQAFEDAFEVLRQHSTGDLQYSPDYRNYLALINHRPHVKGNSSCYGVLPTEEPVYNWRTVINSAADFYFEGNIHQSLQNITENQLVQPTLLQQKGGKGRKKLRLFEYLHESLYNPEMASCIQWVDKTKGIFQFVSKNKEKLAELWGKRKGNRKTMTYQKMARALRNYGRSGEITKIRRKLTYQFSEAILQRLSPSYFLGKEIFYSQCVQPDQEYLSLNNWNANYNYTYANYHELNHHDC
Particulars: protein: recombinant; tags: N-terminal GST; dsDNA, one strand shown. A digest of the protocol: as §1

A further test deals with ELF4 (Homo sapiens, UniProt Q99607 1-663). The note with it: protein: recombinant; tags: N-terminal GST; dsDNA, one strand shown. A digest of the protocol: as §1
The next test has as its target T3, ELK4 (Homo sapiens, UniProt P28324-2 1-405).
T3 sequence: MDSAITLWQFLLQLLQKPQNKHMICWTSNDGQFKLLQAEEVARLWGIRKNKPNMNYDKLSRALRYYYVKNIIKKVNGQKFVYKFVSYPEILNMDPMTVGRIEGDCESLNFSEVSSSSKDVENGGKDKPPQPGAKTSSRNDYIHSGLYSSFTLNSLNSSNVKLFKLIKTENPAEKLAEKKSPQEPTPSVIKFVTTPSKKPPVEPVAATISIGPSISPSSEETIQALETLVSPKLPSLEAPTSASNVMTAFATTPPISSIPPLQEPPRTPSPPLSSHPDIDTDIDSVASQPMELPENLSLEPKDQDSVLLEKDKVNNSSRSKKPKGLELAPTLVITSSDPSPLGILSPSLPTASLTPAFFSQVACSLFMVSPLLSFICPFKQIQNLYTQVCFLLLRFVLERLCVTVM
The note with it: protein: recombinant; tags: N-terminal GST; dsDNA, one strand shown. The essentials:
as §1

The target in a further test is T4, ETV2 (Homo sapiens, UniProt O00321 1-342).
T4 sequence: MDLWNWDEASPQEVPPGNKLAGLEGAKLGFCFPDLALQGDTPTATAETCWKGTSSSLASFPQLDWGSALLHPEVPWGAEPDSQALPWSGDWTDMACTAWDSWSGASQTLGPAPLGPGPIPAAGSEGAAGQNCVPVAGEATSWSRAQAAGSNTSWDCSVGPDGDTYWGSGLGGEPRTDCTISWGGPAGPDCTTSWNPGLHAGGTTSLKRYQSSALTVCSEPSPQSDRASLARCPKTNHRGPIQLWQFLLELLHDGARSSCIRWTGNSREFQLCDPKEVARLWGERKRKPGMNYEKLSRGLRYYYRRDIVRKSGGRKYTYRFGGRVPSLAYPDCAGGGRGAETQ
The note with it: protein: recombinant; tags: N-terminal GST; dsDNA, one strand shown. The essentials: as §1

Another test deals with T5, ELF3 (Homo sapiens, UniProt P78545 1-371).
T5 sequence: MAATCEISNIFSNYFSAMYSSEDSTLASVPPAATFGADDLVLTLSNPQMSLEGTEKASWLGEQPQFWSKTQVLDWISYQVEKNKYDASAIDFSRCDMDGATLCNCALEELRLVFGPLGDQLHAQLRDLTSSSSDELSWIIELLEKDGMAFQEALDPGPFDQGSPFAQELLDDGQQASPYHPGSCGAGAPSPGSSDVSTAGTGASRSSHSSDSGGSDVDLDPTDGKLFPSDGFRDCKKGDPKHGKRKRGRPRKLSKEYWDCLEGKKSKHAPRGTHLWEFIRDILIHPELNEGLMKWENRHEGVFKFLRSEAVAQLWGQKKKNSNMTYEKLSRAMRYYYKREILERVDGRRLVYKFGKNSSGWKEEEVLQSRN
Particulars: protein: recombinant; tags: N-terminal GST; dsDNA, one strand shown. The essentials:
as §1

The next test deals with CRX (Homo sapiens, UniProt O43186 1-299). Particulars: protein: recombinant; tags: N-terminal GST; dsDNA, one strand shown. A digest of the protocol: as §1
Another test has as its target ETV1 (Homo sapiens, UniProt P50549 1-477). The note with it: protein: recombinant; tags: N-terminal GST; dsDNA, one strand shown. The essentials:
as §1

For another test, the target named is T6, ERF (Homo sapiens, UniProt P50548 1-548).
T6 sequence: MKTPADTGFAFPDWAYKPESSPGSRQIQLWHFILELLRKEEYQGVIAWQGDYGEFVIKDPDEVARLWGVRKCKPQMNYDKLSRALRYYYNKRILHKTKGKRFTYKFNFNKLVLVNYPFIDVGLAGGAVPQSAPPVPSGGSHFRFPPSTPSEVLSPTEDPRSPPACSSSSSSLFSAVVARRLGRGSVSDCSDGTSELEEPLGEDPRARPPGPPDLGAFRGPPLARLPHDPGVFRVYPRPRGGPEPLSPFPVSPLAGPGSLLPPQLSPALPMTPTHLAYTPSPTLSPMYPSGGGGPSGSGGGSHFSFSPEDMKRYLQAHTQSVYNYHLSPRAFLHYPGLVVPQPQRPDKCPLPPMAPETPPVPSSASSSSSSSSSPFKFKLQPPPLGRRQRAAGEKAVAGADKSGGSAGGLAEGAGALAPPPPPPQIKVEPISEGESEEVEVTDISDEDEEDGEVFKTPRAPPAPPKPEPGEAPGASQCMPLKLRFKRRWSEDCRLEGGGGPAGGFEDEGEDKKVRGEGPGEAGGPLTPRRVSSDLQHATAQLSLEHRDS
The note with it: protein: recombinant; tags: N-terminal GST; dsDNA, one strand shown. A digest of the protocol:
as §1

For a further test, the target named is T7, ETV3L (Homo sapiens, UniProt Q6ZN32 1-361).
T7 sequence: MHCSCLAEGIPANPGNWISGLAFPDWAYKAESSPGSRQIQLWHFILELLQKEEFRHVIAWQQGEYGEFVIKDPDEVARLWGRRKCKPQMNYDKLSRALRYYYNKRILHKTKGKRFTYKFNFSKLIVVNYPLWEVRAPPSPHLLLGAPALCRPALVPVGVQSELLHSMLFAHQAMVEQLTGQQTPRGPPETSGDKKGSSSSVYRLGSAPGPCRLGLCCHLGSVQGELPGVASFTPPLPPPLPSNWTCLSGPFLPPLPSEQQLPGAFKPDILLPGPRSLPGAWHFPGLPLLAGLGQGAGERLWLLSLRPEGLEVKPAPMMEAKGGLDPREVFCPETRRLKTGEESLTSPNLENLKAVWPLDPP
The note with it: protein: recombinant; tags: N-terminal GST; dsDNA, one strand shown. The essentials: as §1

Another test concerns the target T8, ETS2 (Homo sapiens, UniProt P15036 1-469).
T8 sequence: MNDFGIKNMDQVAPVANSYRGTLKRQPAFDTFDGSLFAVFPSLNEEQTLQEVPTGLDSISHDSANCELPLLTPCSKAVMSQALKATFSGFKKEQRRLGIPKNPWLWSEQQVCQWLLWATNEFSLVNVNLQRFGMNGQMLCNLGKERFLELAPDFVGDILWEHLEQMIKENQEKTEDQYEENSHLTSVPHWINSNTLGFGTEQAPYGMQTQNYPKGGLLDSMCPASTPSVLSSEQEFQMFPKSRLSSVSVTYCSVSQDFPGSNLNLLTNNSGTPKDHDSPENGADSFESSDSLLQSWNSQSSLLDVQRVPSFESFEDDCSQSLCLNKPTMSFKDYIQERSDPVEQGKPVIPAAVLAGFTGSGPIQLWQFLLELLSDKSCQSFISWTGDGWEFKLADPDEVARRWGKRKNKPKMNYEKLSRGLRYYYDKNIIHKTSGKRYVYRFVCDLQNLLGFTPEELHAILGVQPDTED
Particulars: protein: recombinant; tags: N-terminal GST; dsDNA, one strand shown. The essentials:
as §1

In another test the target is T9, SPDEF (Homo sapiens, UniProt O95238 1-335).
T9 sequence: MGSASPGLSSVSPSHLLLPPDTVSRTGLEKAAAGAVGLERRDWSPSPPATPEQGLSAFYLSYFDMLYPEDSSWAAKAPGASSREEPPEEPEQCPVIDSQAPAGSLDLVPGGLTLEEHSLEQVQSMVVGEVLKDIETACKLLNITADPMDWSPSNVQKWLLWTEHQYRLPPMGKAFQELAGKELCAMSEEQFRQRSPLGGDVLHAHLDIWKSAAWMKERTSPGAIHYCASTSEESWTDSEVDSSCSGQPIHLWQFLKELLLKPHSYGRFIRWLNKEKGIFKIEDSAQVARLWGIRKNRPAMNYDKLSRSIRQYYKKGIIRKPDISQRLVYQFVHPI
The note with it: protein: recombinant; tags: N-terminal GST; dsDNA, one strand shown. The essentials: as §1

For the next test, the target named is T10, ETV7 (Homo sapiens, UniProt Q9Y603 1-341).
T10 sequence: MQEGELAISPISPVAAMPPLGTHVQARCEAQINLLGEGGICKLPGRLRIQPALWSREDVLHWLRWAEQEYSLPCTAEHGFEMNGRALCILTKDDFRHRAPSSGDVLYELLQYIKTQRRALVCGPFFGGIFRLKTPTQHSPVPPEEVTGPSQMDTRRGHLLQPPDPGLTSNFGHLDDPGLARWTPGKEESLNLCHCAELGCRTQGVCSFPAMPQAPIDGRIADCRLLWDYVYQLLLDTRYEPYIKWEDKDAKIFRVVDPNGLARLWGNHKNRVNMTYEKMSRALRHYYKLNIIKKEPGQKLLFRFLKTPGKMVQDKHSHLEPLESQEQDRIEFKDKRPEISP
Particulars: protein: recombinant; tags: N-terminal GST; dsDNA, one strand shown. The essentials: as §1

A further test addresses T11, ELF5 (Homo sapiens, UniProt Q9UKW6-2 1-255).
T11 sequence: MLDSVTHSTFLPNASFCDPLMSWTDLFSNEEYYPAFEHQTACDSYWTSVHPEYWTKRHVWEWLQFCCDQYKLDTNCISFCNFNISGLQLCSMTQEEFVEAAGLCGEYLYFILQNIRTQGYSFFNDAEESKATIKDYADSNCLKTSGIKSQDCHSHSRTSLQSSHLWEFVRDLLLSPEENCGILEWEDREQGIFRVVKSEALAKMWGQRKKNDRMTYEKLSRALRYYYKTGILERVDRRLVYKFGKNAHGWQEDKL
Particulars: protein: recombinant; tags: N-terminal GST; dsDNA, one strand shown. A digest of the protocol: as §1

For a further test, the target named is T12, ETV3 (Homo sapiens, UniProt P41162-2 1-143).
T12 sequence: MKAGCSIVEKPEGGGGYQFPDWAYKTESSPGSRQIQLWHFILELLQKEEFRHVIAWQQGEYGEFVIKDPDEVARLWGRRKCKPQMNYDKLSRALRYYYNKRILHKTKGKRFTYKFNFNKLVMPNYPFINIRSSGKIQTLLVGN
The note with it: protein: recombinant; tags: N-terminal GST; dsDNA, one strand shown. A digest of the protocol:
as §1

In the next test the target is ETV6 (Homo sapiens, UniProt P41212 1-452). Particulars: protein: recombinant; tags: N-terminal GST; dsDNA, one strand shown. A digest of the protocol:
as §1

Chain of ELF4 (Q99607 whole entry): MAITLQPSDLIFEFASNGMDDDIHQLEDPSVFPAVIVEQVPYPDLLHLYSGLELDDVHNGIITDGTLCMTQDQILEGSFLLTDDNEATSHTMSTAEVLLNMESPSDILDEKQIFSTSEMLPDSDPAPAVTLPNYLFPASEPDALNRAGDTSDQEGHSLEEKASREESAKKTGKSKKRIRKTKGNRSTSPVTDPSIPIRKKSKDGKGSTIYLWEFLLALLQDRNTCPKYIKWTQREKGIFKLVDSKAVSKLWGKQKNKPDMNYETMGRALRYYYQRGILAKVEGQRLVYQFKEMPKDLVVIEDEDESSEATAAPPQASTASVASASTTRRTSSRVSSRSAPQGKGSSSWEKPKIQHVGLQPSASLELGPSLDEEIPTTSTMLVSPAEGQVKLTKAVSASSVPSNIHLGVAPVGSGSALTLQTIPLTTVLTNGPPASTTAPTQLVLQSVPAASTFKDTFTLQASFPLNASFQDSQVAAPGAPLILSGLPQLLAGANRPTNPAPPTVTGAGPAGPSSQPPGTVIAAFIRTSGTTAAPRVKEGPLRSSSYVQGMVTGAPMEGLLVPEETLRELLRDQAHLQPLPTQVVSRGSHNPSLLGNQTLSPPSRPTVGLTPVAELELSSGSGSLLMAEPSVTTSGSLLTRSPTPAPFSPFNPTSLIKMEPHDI
Chain of ETV1 (P50549 whole entry): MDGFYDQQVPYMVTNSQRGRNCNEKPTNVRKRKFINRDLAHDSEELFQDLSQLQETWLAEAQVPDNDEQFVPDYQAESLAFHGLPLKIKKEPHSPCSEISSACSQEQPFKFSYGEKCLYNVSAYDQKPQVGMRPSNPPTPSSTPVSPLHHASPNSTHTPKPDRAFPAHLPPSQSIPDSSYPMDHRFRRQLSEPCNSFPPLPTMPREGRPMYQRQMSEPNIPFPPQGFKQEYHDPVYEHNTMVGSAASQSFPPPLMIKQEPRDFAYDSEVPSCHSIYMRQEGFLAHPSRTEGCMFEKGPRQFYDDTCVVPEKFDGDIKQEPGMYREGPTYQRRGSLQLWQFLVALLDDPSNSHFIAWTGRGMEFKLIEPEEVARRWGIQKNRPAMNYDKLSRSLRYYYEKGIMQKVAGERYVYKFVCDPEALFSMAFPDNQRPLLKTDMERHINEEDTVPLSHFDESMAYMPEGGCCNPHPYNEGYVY
Chain of ETV6 (P41212 whole entry): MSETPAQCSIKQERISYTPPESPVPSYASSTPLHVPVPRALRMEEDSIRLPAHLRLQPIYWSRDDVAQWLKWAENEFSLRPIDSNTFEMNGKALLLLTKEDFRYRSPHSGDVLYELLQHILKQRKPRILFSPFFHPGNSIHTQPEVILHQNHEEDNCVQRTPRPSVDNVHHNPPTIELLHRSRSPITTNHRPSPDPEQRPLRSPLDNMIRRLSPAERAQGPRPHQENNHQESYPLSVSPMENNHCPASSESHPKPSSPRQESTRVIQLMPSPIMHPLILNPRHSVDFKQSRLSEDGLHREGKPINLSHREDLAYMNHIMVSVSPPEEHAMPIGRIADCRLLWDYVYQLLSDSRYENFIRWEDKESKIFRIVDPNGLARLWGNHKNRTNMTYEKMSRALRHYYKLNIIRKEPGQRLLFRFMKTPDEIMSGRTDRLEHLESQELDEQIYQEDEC
Chain of ETV5 (P41161 whole entry): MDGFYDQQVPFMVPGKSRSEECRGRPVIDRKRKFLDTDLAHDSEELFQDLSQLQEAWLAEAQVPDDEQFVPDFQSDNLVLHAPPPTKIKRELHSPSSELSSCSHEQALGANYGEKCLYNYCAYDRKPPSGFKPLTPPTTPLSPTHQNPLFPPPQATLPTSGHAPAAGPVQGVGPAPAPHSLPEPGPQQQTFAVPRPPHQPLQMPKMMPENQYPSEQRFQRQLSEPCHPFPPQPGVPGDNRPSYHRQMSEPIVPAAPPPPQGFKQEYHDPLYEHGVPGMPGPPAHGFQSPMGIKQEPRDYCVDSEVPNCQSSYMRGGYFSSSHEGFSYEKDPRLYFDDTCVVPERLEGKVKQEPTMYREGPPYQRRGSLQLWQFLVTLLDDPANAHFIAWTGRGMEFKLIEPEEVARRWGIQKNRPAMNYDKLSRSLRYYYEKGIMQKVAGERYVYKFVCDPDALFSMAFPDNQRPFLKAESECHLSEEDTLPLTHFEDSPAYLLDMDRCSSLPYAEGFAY
Chain of CRX (O43186 whole entry): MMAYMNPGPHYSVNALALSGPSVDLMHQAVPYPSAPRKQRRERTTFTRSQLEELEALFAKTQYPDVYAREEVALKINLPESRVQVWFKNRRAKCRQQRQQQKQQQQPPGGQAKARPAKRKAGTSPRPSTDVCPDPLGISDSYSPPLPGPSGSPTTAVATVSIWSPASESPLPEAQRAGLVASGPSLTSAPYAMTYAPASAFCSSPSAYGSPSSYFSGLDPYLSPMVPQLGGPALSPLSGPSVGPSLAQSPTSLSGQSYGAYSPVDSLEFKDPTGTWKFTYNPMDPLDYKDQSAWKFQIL
Chain of HSF1 (Q00613 whole entry): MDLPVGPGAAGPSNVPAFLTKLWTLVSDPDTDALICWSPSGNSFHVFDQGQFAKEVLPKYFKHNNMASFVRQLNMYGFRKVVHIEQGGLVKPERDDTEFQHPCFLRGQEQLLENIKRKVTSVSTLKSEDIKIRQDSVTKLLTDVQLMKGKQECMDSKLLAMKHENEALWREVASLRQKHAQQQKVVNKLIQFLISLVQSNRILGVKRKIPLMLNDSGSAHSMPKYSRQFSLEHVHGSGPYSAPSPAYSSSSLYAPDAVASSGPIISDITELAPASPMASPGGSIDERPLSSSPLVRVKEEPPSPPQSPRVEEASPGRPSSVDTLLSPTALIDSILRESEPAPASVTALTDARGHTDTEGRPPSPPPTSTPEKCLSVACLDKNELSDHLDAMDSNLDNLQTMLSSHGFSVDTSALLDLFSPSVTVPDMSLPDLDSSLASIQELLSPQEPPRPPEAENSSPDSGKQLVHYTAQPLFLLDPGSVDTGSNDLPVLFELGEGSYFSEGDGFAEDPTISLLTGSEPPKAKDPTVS

Consider CCCGTT, for which the binding signal in the test with FEV was 1.13 fold enrichment (6-mer frequency, TF over GST control); in the test with ETV5, 1.21 fold enrichment (6-mer frequency, TF over GST control); in the test with HSF1, 1.03 fold enrichment (6-mer frequency, TF over GST control); with SPIC, 1.07 fold enrichment (6-mer frequency, TF over GST control); in the test with ELF4, 1.15 fold enrichment (6-mer frequency, TF over GST control); with ELK4, 1.06 fold enrichment (6-mer frequency, TF over GST control). For the same sequence, the binding signal is 1.18 fold enrichment (6-mer frequency, TF over GST control) with ETV2; 1.26 fold enrichment (6-mer frequency, TF over GST control) in the test with ELF3; 1.02 fold enrichment (6-mer frequency, TF over GST control) in the test with CRX; 1.03 fold enrichment (6-mer frequency, TF over GST control) in the test with ETV1; 1.13 fold enrichment (6-mer frequency, TF over GST control) with ERF; 1.19 fold enrichment (6-mer frequency, TF over GST control) with ETV3L. In addition, the binding signal in the test with ETS2 is 1.1 fold enrichment (6-mer frequency, TF over GST control); with SPDEF, 1.2 fold enrichment (6-mer frequency, TF over GST control); with ETV7, 1.19 fold enrichment (6-mer frequency, TF over GST control); with ELF5, 1.27 fold enrichment (6-mer frequency, TF over GST control); with ETV3, 1.17 fold enrichment (6-mer frequency, TF over GST control); in the test with ETV6, 1.16 fold enrichment (6-mer frequency, TF over GST control).

The record behind these values is paper PMC7862700, “An all-to-all approach to the identification of sequence-specific readers for epigenetic DNA modifications on cytosine”.
